# The entries come from a sample that favours hits as a whole.
# Cycloheximide cs: Cycloheximide Counterscreen for Small Molecule Inhibitors of Shiga Toxin. cell reporter, cycloheximide protein synthesis inhibition counterscreen. max response, %. 12% of 300,000 active; in the data active = max response mostly above about 13%, no sharp cut-off; inactive = mostly below about 14%; note: read at 38.3 µM for the half of the compounds with a filed dose; 0% is about no effect
# LmPK inh: qHTS Assay for Inhibitors of Leishmania Mexicana Pyruvate Kinase (LmPK). purified LmPK, Kinase-Glo ATP luminescence, 1 h. Potency, µM (highest dose often 57.5 µM), without a hit: top-dose activity change, negative = inhibition, usual class: inhibitors. 0.37% of 290,000 active. AID 1721, 2009; note: potency is the fitted concentration of half-maximal effect; % is set by controls: 0 for no effect and ±100 for the full control effect
#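 qHTS format; LmPK 0.1 nM; substrates PEP 0.5 mM and ADP 0.1 mM. One-hour room-temperature incubation, then coupled luciferase luminescence; 0.5 nM enzyme wells mark activation.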
# Sm TGR block: qHTS Assay for the Inhibitors of Schistosoma Mansoni Peroxiredoxins | purified TGR, DTNB reduction, TNB absorbance 405 nm | 3% of 360,000 active | Potency, µM (highest dose often 114 µM), for the others: top-dose activity change, negative = inhibition, actives largely listed as inhibitors | Schistosoma mansoni thioredoxin glutathione reductase (TGR), Q962Y6; note: potency is the fitted concentration of half-maximal effect; % is set by controls: 0 for no effect and ±100 for the full control effect; nearly all actives have a fitted effect of over 60% in size
#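 TGR 20 nM + NADPH 100 uM (dispensed conc.), cpd preinc 15 min RT; start with NADPH (500 uM addition) then DTNB (15 mM addition). Kinetic TNB absorbance, 405 nm filter. Four-parameter Hill fit across titration.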
# FBPA Giardia inh: qHTS Assay for Inhibitors of Fructose-1,6-bisphosphate Aldolase from Giardia Lamblia; purified Giardia FBPA; 0.71% of 290,000 active; Potency, µM (top dose mostly 59.6 µM), without a hit: at the top dose activity, negative = inhibition, usual class: inhibitors; A8B2U2; note: potency is the fitted concentration of half-maximal effect; % is set by controls: 0 for no effect and ±100 for the full control effect; nearly all actives have a fitted effect of over 55% in size
# Target sequence (A8B2U2 whole entry, looked up): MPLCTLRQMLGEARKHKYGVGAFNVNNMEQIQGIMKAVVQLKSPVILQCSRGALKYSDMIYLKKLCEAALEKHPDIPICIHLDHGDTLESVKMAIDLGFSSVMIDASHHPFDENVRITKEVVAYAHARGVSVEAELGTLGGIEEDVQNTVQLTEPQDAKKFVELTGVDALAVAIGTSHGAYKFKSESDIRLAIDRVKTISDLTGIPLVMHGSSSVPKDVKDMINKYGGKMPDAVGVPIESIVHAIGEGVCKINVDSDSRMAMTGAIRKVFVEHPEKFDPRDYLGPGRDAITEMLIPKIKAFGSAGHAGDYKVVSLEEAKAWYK
#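 Giardia FBPA (40 nM reagent) was preincubated 10 min at RT with compound (up to 57.5 uM final), then substrate plus GAPDH/TPI/NAD/arsenate coupling system with diaphorase/resazurin was added; resorufin fluorescence (525/598 nm) was read after 20 min.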
# Shiga toxin inh: A qHTS for Small Molecule Inhibitors of Shiga Toxin; Vero cells, Shiga toxin protein synthesis inhibition reporter; inhibition, % at 38.7 µM; 9.2% of 290,000 active; in the data active = inhibition mostly above about 28%, no sharp cut-off; inactive = mostly below about 43%; note: 0% is about no effect
# Tb PYK inh: qHTS of Trypanosoma Brucei Inhibitors; TbPYK enzyme, Kinase-Glo Plus ATP luminescence, 45 min; Potency, µM (doses to about 76.8 µM), for the others: at the top dose activity, negative = inhibition, hits mostly inhibitors; 0.12% of 410,000 active; note: potency is the fitted concentration of half-maximal effect; % is set by controls: 0 for no effect and ±100 for the full control effect; nearly all actives have a fitted effect of over 50% in size
#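 T. brucei PYK with substrate was exposed to pin-transferred compounds across a concentration series, then started with 130 uM ADP (final). After 45 min at room temperature, Kinase-Glo Plus luminescence was read, normalized and curve-fitted.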
# * marks the source's active call; other numbers are inactive results; ? = inconclusive; nt = no result given. Unless noted, calls come from the whole dose curve; as a rule, active = well fitted curve in the direction sought with a large enough effect; inconclusive = small, poorly fitted or top-dose-only effect, or another doubt; inactive = no such curve, though single readings can be large; an effect the other way counts as inactive or inconclusive.
SMILES,Cycloheximide cs,LmPK inh,Sm TGR block,FBPA Giardia inh,Shiga toxin inh,Tb PYK inh
CCOc1cc(/C=C/c2ccc3cccc([N+](=O)[O-])c3n2)cc(Cl)c1O,11*,4%,-10%,-6%,22,-14%
COc1ccc(-c2c(=O)n(OCc3nc4ccccc4[nH]3)c3ccccc3[n+]2[O-])cc1,29*,-1%,3%,-2%,33,-1%
COc1ccc(CNC(=O)c2cc(-c3ccco3)on2)cc1,9,1%,0%,0%,11,-5%
COc1cc(/C=C2\SC(=S)N(NC(=O)c3ccc(O)c(OC)c3)C2=O)ccc1O,21*,0%,-24%,-15%,23,-1%
CCOC(=O)Nc1ccc(C(=O)Oc2ccccc2)c(O)c1,37*,-7%,16%,-10%,104*,-3%
Cc1ccc(C)c(C(=O)CN2C(=O)c3ccccc3C2=O)c1,9,-2%,5%,2%,-15,-3%
CC(C)(C)c1cc[n+](/C(C(=S)Nc2ccccc2F)=C(/[O-])c2ccc3c(c2)OCCO3)cc1,23*,-5%,-12%,?,50,-21%
COc1ccc(C2CC(=O)c3c([nH]c(C(=O)OC4CCCCCC4)c3C)C2)cc1 (stereo not drawn),nt,nt,4%,nt,nt,2%
O=C(O)CCc1ccc(-c2cccs2)n1NC(=O)c1ccccc1Br,2,3%,?,10%,-3,-14%
Cc1ccc(C(=O)Nc2ccc(SC(F)F)cc2)s1,51*,2%,-1%,-19%,109*,-8%
CCOc1ccc2nc3sc(C(=O)N4CCN(C)CC4)c(N)c3cc2c1,17*,3%,-18%,2%,63,2%
COc1ccc(-c2nc3n(c2C)CCC3)cc1,27*,-13%,0%,-15%,71*,-21%
CCOC(=O)C1=C(C)Nc2ccc(C)cc2S1,-2,4%,11%,-21%,8,-15%
CCCCCCNC(=O)CNC(=S)N(Cc1cccs1)C1CCCCC1,-1,0%,0%,5%,-3,-15%
S=C(NCc1ccccn1)Nc1ccc(Cl)cc1,13,-3%,10%,-12%,19,-13%
C/C(=N/NC(=O)CNC(=O)COc1ccccc1)c1ccc(Cl)cc1,12,3%,-2%,0%,-3,4%
COc1ccccc1-c1nnc(NC(=O)C(C)C)s1,17,0%,-21%,0%,-1,-4%
O=c1cc(CNc2cc(Cl)ccc2Cl)nc2sccn12,29*,3%,-14%,-17%,28,1%
CC1CCc2c(sc3ncn(CCO)c(=O)c23)C1 (stereo not drawn),38*,-5%,nt,6%,64*,0%
COC(=O)/C=C1/S/C(=N/NC(=O)c2ccc(Cl)cc2Cl)NC1=O,-2,7%,18µM*,?,1,0%
Cc1ccc2nc3sc(C(=O)N4CCOCC4)c(N)c3cc2c1,30*,-28%,-1%,7%,54*,-7%
Cc1ccc(-n2[nH]c(C)c(/C=N/NC(=O)c3ccc(O)cc3O)c2=O)cc1,25*,-2%,-12%,5%,73*,1%
CCCSc1nsc(NC(=O)C(c2ccccc2)c2ccccc2)n1,10,5%,5%,2%,-6,-6%
CC(=O)Nc1cc(C)nn1-c1nc2ccccc2s1,33*,5%,6%,2%,52*,-17%
O=C(Cc1ccccc1)Nc1ccc2oc(-c3cccnc3)nc2c1,21,0%,-4%,-2%,34*,-3%
SMILES,Cycloheximide cs,LmPK inh,Sm TGR block,FBPA Giardia inh,Shiga toxin inh,Tb PYK inh
COc1cccc(NC(=O)CSc2nc(=O)n(Cc3ccncc3)c3c2CCC3)c1,nt,nt,-7%,nt,nt,-2%
O=C(NCCCN1CCOCC1)c1cc(-c2cccs2)on1,42*,3%,0%,11%,160*,2%
COc1ccc2nc(N/C(N)=N/C(=S)Nc3cccc(C)c3)nc(C)c2c1,-2,0%,-3%,10%,7,2%
COc1ccc(CCNC[C@H](O)COc2cccc(C)c2)cc1OC,nt,nt,nt,nt,nt,0%
CCN1/C(=C2\C(=O)N(C)C(=S)N2C)C=Cc2cc(C)ccc21,-2,16µM*,5%,-9%,-9,-25%
O=C1CCC(C(=O)N2CCSCC2)CN1CCc1cccc(F)c1 (stereo not drawn),15*,5%,-27%,8%,16,4%
COc1cc(C(=O)NNC(=S)NC(=O)c2ccc3c(c2)OCO3)cc(OC)c1OC,-3,0%,0%,?,-4,0%
COc1ccc(N2CCN(C(CNC(=O)c3c(F)cccc3F)c3ccc4c(c3)OCO4)CC2)cc1 (stereo not drawn),nt,nt,3%,nt,nt,-6%
CC1CCN(C(=O)CSc2nnc3c(n2)[nH]c2ccccc23)CC1,-5,-5%,4%,nt,-5,-1%
O=C(NCc1ccccc1)/C(=C/c1ccco1)NC(=O)c1ccco1,-2,3%,1%,-7%,-5,-2%
Cc1onc(-c2ccccc2)c1C(=O)Nc1ccc2c(c1)OCO2,15,3%,-1%,-2%,14,1%
Cc1cc(N)n(-c2ccc(C)c(C)c2)n1,27*,-2%,-1%,-9%,62*,-8%
CCc1nnc(NC(=O)C2Cc3ccccc3CN2S(=O)(=O)c2ccc(C)cc2)s1 (stereo not drawn),37*,2%,-32%,nt,59*,-3%
O=C(Nc1nccs1)c1cc(Cl)nc2ccccc12,-1,2%,9%,0%,-2,-15%
Cc1cccc(C)c1NC(=O)c1sc(-n2nc(C)c(Cc3ccccc3)c2C)nc1C,nt,nt,5%,nt,nt,-3%
Cc1cnc(C(=O)O)cn1,nt,nt,nt,nt,nt,-1%
CCOC(=O)C1(C)Oc2ccc(S(=O)(=O)CC)cc2NC1=O (stereo not drawn),-2,-2%,2%,-1%,4,-1%

# Source: PubChem BioAssay
